# PGE2 EP2 inh: blocks the human prostaglandin E2 receptor EP2. P43116. inhibition, % at 25 µM. 0.52% of 260,000 active. C6 glioma cells expressing human EP2, cAMP TR-FRET; cells stimulated with saturating PGE2;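 active = percent inhibition above 40 after rounding to a whole number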;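 also: rat C6 glioma host cells with rolipram phosphodiesterase inhibitor present; the protocol text gives 20 µM as final concentration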
# Arbovirus anti: blocks arbovirus infection | AID 1251 | inhibition, % at 10 µM | arbovirus infection cell-based antiviral screen | 0.37% of 200,000 active; in the data active = inhibition above about 30%
# EP2 modulator: modulators of human EP2 prostaglandin E2 receptor; induction, % at 25 µM; P43116; EP2-expressing cells, cAMP HTRF FRET, PGE2 co-stimulation; 0.83% of 260,000 active; AID 940;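 active = compounds whose cAMP rise, as percent of the full-agonist control response, exceeds 60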;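 also: rat C6 glioma line stably carrying human EP2 under a CMV promoter; the protocol text gives 20 µM as final concentration; 100% = response of wells given 1 µM PGE2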
# p97 ATPase inh: human p97 ATPase inhibition; recombinant p97 ATPase, Kinase-Glo ATP luminescence, 3 h; inhibition, % at 8 µM; AID 1481; 0.42% of 220,000 active; P55072; in the data active = inhibition above about 15%;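 also: 0% = DMSO vehicle and 100% = wells lacking enzyme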
# Hck Nef HTS: blocks Nef-activated human Hck kinase; P08631; Recombinant Hck-YEEI plus Nef, Z-Lyte FRET kinase assay; inhibition, % at 20 µM; 0.68% of 220,000 active;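 active = Hck-Nef kinase inhibition above about 50%, limit read from the data; inactive = inhibition below that limit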;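 also: 0% = DMSO with Hck plus Nef and 100% = Hck alone without Nef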
# Target sequence (P08631 whole entry, looked up): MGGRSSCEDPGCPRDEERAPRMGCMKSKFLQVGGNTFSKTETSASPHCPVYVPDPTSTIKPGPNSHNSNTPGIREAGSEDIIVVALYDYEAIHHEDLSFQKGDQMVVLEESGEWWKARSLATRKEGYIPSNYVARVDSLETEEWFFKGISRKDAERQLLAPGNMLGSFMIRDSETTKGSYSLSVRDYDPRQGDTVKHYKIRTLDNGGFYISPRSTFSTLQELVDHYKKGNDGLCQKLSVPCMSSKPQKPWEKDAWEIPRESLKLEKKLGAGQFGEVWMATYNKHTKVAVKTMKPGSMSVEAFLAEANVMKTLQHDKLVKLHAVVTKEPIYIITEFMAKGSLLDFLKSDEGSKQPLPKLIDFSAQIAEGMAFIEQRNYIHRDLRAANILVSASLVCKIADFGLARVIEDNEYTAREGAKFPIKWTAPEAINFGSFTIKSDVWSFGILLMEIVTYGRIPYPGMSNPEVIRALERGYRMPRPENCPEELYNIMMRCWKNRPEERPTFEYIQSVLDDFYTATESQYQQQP
# Active calls of the source: *; · = no result shown; ! = repeats disagree. This is a sample that favours compounds with a hit; in the whole collection about 2.4% have one here.
SMILES,PGE2 EP2 inh,Arbovirus anti,EP2 modulator,p97 ATPase inh,Hck Nef HTS
CCSC1=NSC2=NC(=O)/C(=C\c3coc4ccccc4c3=O)C(=N)N12,12,31*,-38,4,16
CCC(C)(C)n1nnnc1C(c1cc2cc(C)cc(C)c2[nH]c1=O)N1CCN(C2CCCCC2)CC1 (stereo unspecified),10,·,-48,·,·
CCOC(=O)c1ccccc1NC(=O)CSc1nnnn1C1CCCCC1,3,-3,64*!,-9,6
CCOc1ccc2cc(C#N)c(SCC(=O)Nc3nnc(CC)s3)nc2c1,22,·,73*,·,·
CCN1CCCC1CN(Cc1ccccn1)Cc1cn[nH]c1C(C)(C)C (stereo unspecified),1,·,12,·,·
C[C@H]1CC(C)(C)C[C@@](OCCN2CCCCC2)(c2ccccc2)C1,53*,·,7,·,·
S=C1NC2=C(CCC/C2=C\c2ccccc2)C(c2ccccc2)N1 (stereo unspecified),6,-4,20,7,2
CCCC(=O)N1CCc2cc(-c3csc(NC(=O)C4CC4)n3)ccc21,14,·,11,·,·
N/C(=N\OC(=O)COc1ccc(Cl)cc1)c1ccc(Cl)cc1,5,6,-12,4,6
CCCSc1nc2c(c(=O)[nH]c(=O)n2C)n1Cc1cccc(C)c1,9,·,70*,·,·
CC1=CN2C(=N)/C(=C/c3ccco3)C(=O)N=C2S1,9,-14,5,1,8
Clc1ccc(CN2CCCCCCC2)cc1,7,1,20,0,0
CN(C)c1nc(SCc2ccccc2)nc(N2CCOCC2)n1,9,5,26,-2,0
c1ccc(-c2cnc(-c3ccc(-c4ncc(-c5ccccc5)o4)cc3)o2)cc1,45*,·,12,·,·
COc1cc(/C=N/NC(=O)c2ccc(COc3ccccc3Cl)o2)cc(Br)c1O,75*,1,-68,-3,6
OCCSc1nc(-c2ccccc2)nc2ccc(F)cc12,12,-15,70*!,-10,22
O=C1CCc2cc(S(=O)(=O)NCC(c3ccccc3)N3CCOCC3)ccc2N1 (stereo unspecified),9,·,-37,·,·
CCN(CC)c1nc(Oc2ccc(C(=O)OC)cc2)nc(N2CCOCC2)n1,2,-5,62*,-2,19
CC1CCN(C(=O)c2sc3ccccc3c2Cl)CC1,5,·,-3,·,·
CC(C)C[C@H](NC(=O)c1nc[nH]c1C(=O)N1CCN(C(=O)OC(C)(C)C)CC1)C(=O)OC(C)(C)C,9,32*,-7,-3,4
COc1ccc(Nc2nc3ccccc3nc2-n2nc(C)cc2C)cc1,9,0,65*,-1,-1
CC(C)(C)c1cn2ccc3ccccc3c2n1,7,·,-101,·,·
NS(=O)(=O)C1=C(Cl)CC2=NC(CCC(=O)O)=NS(=O)(O)=C2C1,45*,·,11,·,·
CCOc1ccc(-c2csc(NC(=O)CSC3=NC(=O)CN3C(C)=O)n2)c2ccccc12,10,4,-4,2,1
Cn1c(N/N=C/c2cccs2)cc(=O)n(C)c1=O,·,-2,10,1,-24
SMILES,PGE2 EP2 inh,Arbovirus anti,EP2 modulator,p97 ATPase inh,Hck Nef HTS
CCn1c(=O)c(C(=O)NCc2cccnc2)c(O)c2ccccc21,11,-8,65*,7,0
O=c1oc2c(CN3CCOCC3)c(O)ccc2c2c1CCC2,4,4,13,3,85*
Cc1ccc(C(=O)Cn2cc[n+](C)c2)cc1,15,·,17,·,·
COc1cc(/C=N/NC(=O)c2sc3nc(C)cc(C)c3c2N)ccc1O,15,·,-41,10,51*
COc1cc(C(=O)Nc2nc(-c3cccs3)cs2)cc(OC)c1OC,87*,-8,-30,2,-1
Cc1ccc2nc(NC(=O)CN3C(=O)C4CC=CCC4C3=O)sc2c1 (stereo unspecified),1,20,-61,-7,12
Cc1cc(O)c(C(C)C)cc1C1(c2cc(C(C)C)c(O)cc2C)OC(=O)c2ccccc21,76*!,·,4,8,27
N#CC1=C(N)Oc2n[nH]c(C(F)(F)F)c2C12C(=O)N(Cc1ccccc1)c1ccccc12 (stereo unspecified),16,·,-8,·,·
COc1cc2c(cc1NC(=O)CC1SC(N3CCCC3)=NC1=O)oc1ccccc12 (stereo unspecified),12,33*,-11,6,0
Cc1ccc(-c2csc(NC(=O)C3CC=CCC3C(=O)O)c2C(=O)OC(C)C)cc1 (stereo unspecified),·,47*,23,-6,-2
CCn1c(SCC(=O)N2CCCCC2)nc(O)cc1=O,12,4,-7,0,0
COc1ccc(C2=NN(CC(=O)N3CCCC3)C(=O)c3cc4ccccc4n3C2)cc1,·,·,14,·,·
O=C(/C=C/c1ccccc1)N(Cc1nc2ccccc2c(=O)[nH]1)Cc1cccs1,10,·,63*,·,·
CCCc1nc2sc3c(=O)[nH]cnc3c2c2c1CCCC2,7,·,72*,8,13
Cc1ccc(/C=N\Nc2cn[nH]c(=O)c2Cl)cc1,8,-6,5,2,2
CC(Nc1nc(-c2ccc3c(c2)NC(=O)CO3)cs1)c1ccccc1 (stereo unspecified),4,-18,-53,3,137*
N#Cc1sc2nc(-c3cccs3)cc(-c3ccc(F)cc3)c2c1N,8,37*,43,2,-3
Cn1c(=S)c2[nH]c(SCCN3C(=O)c4ccccc4C3=O)nc2n(C)c1=O,41*,·,21,·,·
COc1ccc(Cl)cc1NC(=O)c1cc(-c2ccccc2O)n[nH]1,5,70*,-6,3,46
O=C(O)c1c(-c2nccc3ccccc23)[nH]c(-c2ccccc2)c1S(=O)(=O)O,75*,·,20,·,·
Cc1cccc2cc(CN(CCCO)Cc3nnnn3Cc3ccc(F)cc3)c(=O)[nH]c12,9,·,-8,·,·
COc1ccc(NC(C)=O)cc1S(=O)(=O)Nc1ccc(N2CCCCC2)cc1,6,·,-13,·,·
Cc1cccc2cc(C#N)c(SCC(=O)Nc3cc(C(F)(F)F)ccc3Cl)nc12,6,·,-51,·,·
Brc1ccccc1/C=N/Nc1ccc2ccccc2n1,12,39*,-12,6,1
COc1ccc(-c2cc(C(F)F)n3ncc(C(=O)N4CCC(C(N)=O)CC4)c3n2)cc1,7,·,-5,·,·
SMILES,PGE2 EP2 inh,Arbovirus anti,EP2 modulator,p97 ATPase inh,Hck Nef HTS
Clc1ccc(CN2CCCN(Cc3ccc(Cl)cc3)C2c2cc3ccccc3c3ccccc23)cc1,51*,·,12,·,·
C[c-]1[c-](C)[c-](C)[c-](C)[c-]1C.[Fe].c1cc2nccc(N3CCCC3)[c-]2c1 (stereo unspecified),55*!,·,-3,·,30
O=C1/C(=C/c2cccs2)SC(=S)N1NS(=O)(=O)c1ccccc1,5,·,-12,-1,78*
COc1cc(OC)c2c(=O)cc(-c3ccccc3)oc2c1,·,-12,-6,-6,11
Cc1nn(-c2cccc(C(=O)Nc3c[nH]c4ccccc34)c2)c(C)c1Cl,9,·,-36,·,·
Cc1cc(=O)oc2cc(OC(C)C(=O)NC(C)c3ccccc3)ccc12 (stereo unspecified),10,·,-32,·,·
CC(C)CC(=O)NC(=S)Nc1cccc2nsnc12,24,6,10,2,-8
Cc1nonc1NC(=O)CSc1nc2ccccc2[nH]1,1,1,-1,0,11
Cc1nnnn1-c1ccc(CC(=O)N2CCC(C(=O)c3nc4ccccc4s3)CC2)cc1,·,·,-59,·,·
